# Test results: PubChem BioAssay
# Records with an inconclusive call do not appear. Activity calls are given as the source filed them. Unless noted, no cut-off is given here; in the data, nearly all actives have AC50 up to about 26 µM.
# How the values were obtained:
# [1] = viability loss in pontine glioma line – cell-based, SU-DIPG-XVII, MIPE5.0, CellTiter-Glo, qHTS, dose response (AID 1347060); conditions: CellTiter-Glo ATP luminescence;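 for AC50: cells exposed to compound for 48 hours before viability readout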
# [2] = viability loss in pontine glioma line – cell-based, SU-DIPG-XIII, MIPE5.0, CellTiter-Glo, qHTS, dose response (AID 1347064; cut-off not given, nearly all actives have AC50 up to about 23 µM;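 for AC50: cells exposed to compound for 48 hours before the viability read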); conditions: CellTiter-Glo ATP luminescence
# [3] = JHH-DIPG-1 glioma cell viability, MIPE5.0 library, CellTiter-Glo luminescence, qHTS (AID 1347067); conditions: JHH-DIPG-1 glioma viability, CellTiter-Glo ATP luminescence;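 note: cells exposed to compound for 48 hours before readout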
# [4] = growth inhibition of DIPG cells – cell-based, MIPE5.0 library, qHTS (AID 1347068; cut-off not given, nearly all actives have IC50 up to about 30 µM); conditions: SU-DIPG-XXV viability
# [5] = viability loss in pontine glioma line – cell-based, SU-DIPG-XXV, MIPE5.0, CellTiter-Glo, qHTS, dose response (AID 1347065); conditions: CellTiter-Glo ATP luminescence;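 note: cells exposed to compound for 48 hours before ATP readout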
# [6] = growth inhibition of DIPG cells – cell-based, MIPE4.0 library, CellTiter-Glo luminescence, qHTS (AID 1347066; cut-off not given, nearly all actives have AC50 up to about 30 µM;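 note: cells exposed to compound for 48 hours before readout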); conditions: SU-DIPG-VI viability, CellTiter-Glo ATP luminescence
# [7] = viability loss with induced miR-34 in A549 – imaging, A549 dox-inducible miR-34, nuclei and caspase counts, primary screen (AID 1347080;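 active = compounds whose cell count with miR-34 switched on is under 0.7 times the count with it off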); conditions: A549 miR-34 inducible, Hoechst nuclei count, 48 h
# [8] = MELAS cybrid and Rieske KO viability enhancers – cell-based, MELAS cybrids, Rieske KO mouse fibroblasts, CellTiter-Glo, primary screen (AID 1508586;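 active = mean z-score across replicates of 1.96 or higher in either the MELAS or the Rieske mutant cell line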;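 note: z relative to plate mean and SD of compound and empty wells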); conditions: low glucose
compound,measurement,setting,value
COc1ccc2c(C(=S)N(C)CC(=O)O)cccc2c1C(F)(F)F,outcome,[1],inactive
same,outcome,[2],inactive
same,outcome,[3],inactive
same,outcome,[4],inactive
C[C@H]1CN(C2COC2)CCN1c1ccc(Nc2cc(-c3ccnc(N4CCn5c(cc6c5CC(C)(C)C6)C4=O)c3CO)cn(C)c2=O)nc1,outcome,[1],inactive
same,outcome,[2],inactive
same,outcome,[3],inactive
same,outcome,[4],inactive
Fc1ccc(-c2csc3ncnc(NCc4ccc5c(c4)OCO5)c23)cc1,AC50,[1],20.9 µM (active)
same,AC50,[2],16.6 µM (active)
same,AC50,[3],18.6 µM (active)
same,outcome,[4],inactive
COc1cc(C)[nH]c(=O)c1CN1CCc2c(Cl)cc([C@H](OC)C3COC3)c(Cl)c2C1=O,outcome,[1],inactive
same,outcome,[2],inactive
same,outcome,[3],inactive
same,outcome,[4],inactive
NS(=O)(=O)c1ccc(S(=O)(=O)Nc2cccc3c(Cl)c[nH]c23)cc1,AC50,[1],3.32 µM (active)
same,AC50,[2],0.934 µM (active)
same,AC50,[3],1.18 µM (active)
Cn1cc(-c2nc(N[C@@H]3CCCC[C@@H]3N)c(F)c3c2C(=O)NC3)cn1,outcome,[1],inactive
same,outcome,[2],inactive
same,outcome,[3],inactive
same,outcome,[4],inactive
N[C@@H]1CN(c2c(F)cc3c(=O)c(C(=O)O)cn([C@@H]4C[C@@H]4F)c3c2Cl)CC12CC2,outcome,[1],inactive
same,outcome,[2],inactive
same,outcome,[3],inactive
same,outcome,[4],inactive
C[C@@]1(c2ncncc2F)NC(=O)c2cc(-c3cn[nH]c3)ccc21,outcome,[1],inactive
same,outcome,[2],inactive
same,outcome,[3],inactive
same,outcome,[4],inactive
CNCCN(C)Cc1cn[nH]c1-c1ccc(OC2CC(OCCC3CCOCC3)C2)cc1 (stereo not drawn),outcome,[1],inactive
same,outcome,[2],inactive
same,outcome,[3],inactive
same,outcome,[4],inactive
Cc1ncc(Cl)cc1NCc1ccc(C(=O)NC(CC2CCCC2)C(=O)NC2CC2)s1 (stereo not drawn),outcome,[1],inactive
same,outcome,[2],inactive
same,outcome,[5],inactive
same,outcome,[4],inactive
NS(=O)(=O)OC[C@@H]1C[C@@H](n2ccc3c(N[C@H]4CCc5ccccc54)ncnc32)C[C@@H]1O,AC50,[1],1.48 µM (active)
same,outcome,[2],inactive
same,outcome,[6],inactive
same,outcome,[3],inactive
same,outcome,[4],inactive
O=C(Nc1ccc(-c2ccnc(Nc3ccc(N4CCOCC4)cc3)n2)cc1)C1CCCN1 (stereo not drawn),AC50,[1],18.6 µM (active)
same,AC50,[2],18.6 µM (active)
same,AC50,[5],16.6 µM (active)
same,outcome,[4],inactive
same,fold change,"[7]; stronger effect = lower value, cell number ratio, induced over uninduced",0.711 (inactive)
same,fold change,[7]; measured here: relative caspase fold change +Dox/-Dox,0.977
same,cell count,"[7]; measured here: total cells with miR-34 induction, stronger effect = lower value",5090
same,cell count,[7]; measured here: total cells without miR-34 induction,7160
same,z-score,"[8]; MELAS cybrid survival, CellTiter-Glo 48 h, stronger effect = higher value",-0.234 (inactive)
same,z-score,"[8]; Rieske KO mouse fibroblast survival, CellTiter-Glo 72 h",-0.152
Fc1ccc(-c2nc(-c3ccccc3F)[nH]c2-c2ccncc2)cc1,outcome,[1],inactive
same,outcome,[2],inactive
same,outcome,[3],inactive
same,outcome,[4],inactive
